Screens as filed in PubChem BioAssay.
In the library only some 6% were active in any assay of this set; here they are far more common.
PLK1 PBD inh: inhibitors of human PLK1 polo-box domain binding | Plk1 PBD binding of FITC phosphopeptide, fluorescence polarization | AID 720504 | Potency, µM, for the others: max response, negative = inhibition, usual class: inhibitors | 360,000 compounds, 2.8% hits; also: series mostly up to about 57 µM; nearly all actives have a fitted effect of over 65% in size
Tau fluor cs: counter-screen for tau fibril formation inhibitors; tau K18 P301L Alexa594 fluorescence, heparin fibrillization; Potency, µM (top dose mostly 57.7 µM), inactives show at the highest dose activity change, negative = decrease; 280,000 compounds, 0.93% hits; also: nearly all actives have a fitted effect of over 55% in size
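Human K18 P301L tau (15 uM unlabeled plus 0.24 uM Alexa 594-labeled, final) in 100 mM sodium acetate pH 7 was mixed with compound and 20 uM heparin and incubated 6 hr at 37 C.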
Tau FP inhib: blocks human tau fibril formation measured by polarization; P10636; K18 P301L tau heparin fibrillization, Alexa594 FP, 6 h; Potency, µM (titrated, usually from 57.7 µM), without a hit: top-dose activity, negative = inhibition, actives largely listed as inhibitors; 280,000 compounds, 0.39% hits; also: nearly all actives have a fitted effect of over 55% in size
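Compound effects on tau fibrillization are measured by Alexa 594 fluorescence polarization (ex 555, em 632 nm). K18 P301L tau is used at 15 uM with 0.24 uM labeled tracer, and 20 uM heparin induces aggregation over 6 hr at 37 C.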
Sfp PPTase inh: inhibitors of Bacillus subtilis Sfp phosphopantetheinyl transferase; Biochemical Sfp PPTase activity, qHTS; Potency, µM, for the others: largest response in the series, negative = inhibition, actives largely listed as inhibitors; 310,000 compounds, 3.5% hits; AID 1490;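 also: the enzyme is Sfp with the accession as filed and its product quenches rhodamine fluorescence; 0% = enzyme reaction without inhibitor and -100% = no enzyme wells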
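Compounds were incubated with enzyme (final 15 nM) for 15 min at room temperature before substrate addition started the reaction. Fluorescence at 525 nm excitation, 598 nm emission was recorded immediately and after 30 minutes.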
Tau ThT inhib: blocks human tau fibril formation measured by thioflavin T. P10636. recombinant tau K18 P301L (four-repeat tau fragment), heparin-induced fibrillization, ThT fluorescence. Potency, µM (series often up to 57.4 µM), without a hit: top-dose activity, negative = inhibition, hits mostly inhibitors. 270,000 compounds, 2.1% hits; also: nearly all actives have a fitted effect of over 55% in size
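Heparin-induced fibrillization of the P301L-mutant K18 repeat-domain fragment of human tau was followed by ThT binding in quantitative high-throughput format.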
VDR inh: blocks the human vitamin D receptor; VDR-SRC2-3 peptide fluorescence polarization, 2 h; Potency, µM, for the others: max response, negative = inhibition, most hits filed as inhibitors; 400,000 compounds, 0.93% hits; AID 504847
Target sequence (P11473 whole entry, looked up): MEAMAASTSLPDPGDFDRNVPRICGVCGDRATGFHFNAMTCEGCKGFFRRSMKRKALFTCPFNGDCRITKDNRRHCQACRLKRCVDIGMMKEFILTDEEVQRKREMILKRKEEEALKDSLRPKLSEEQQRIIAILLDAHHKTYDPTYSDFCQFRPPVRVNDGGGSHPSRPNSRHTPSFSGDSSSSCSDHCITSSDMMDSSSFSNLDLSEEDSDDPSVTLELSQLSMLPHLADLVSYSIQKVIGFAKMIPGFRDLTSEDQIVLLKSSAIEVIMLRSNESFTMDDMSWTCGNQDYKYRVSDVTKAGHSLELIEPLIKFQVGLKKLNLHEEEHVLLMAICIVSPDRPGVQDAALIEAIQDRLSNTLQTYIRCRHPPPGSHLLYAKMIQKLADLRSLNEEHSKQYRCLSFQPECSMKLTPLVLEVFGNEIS
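FP read-out; VDR + SRC2-3 coactivator peptide; 23 nl compound by pintool; 2 h RT incubation; reagents held at 4 deg C, protected from light.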
Numbers without * were called inactive; ? = inconclusive; nt = not tested or not shown; [ ] = dose if it differs, or a comment. Calls follow the shape of the dose curve; as a rule, active = well fitted curve in the direction sought with a large enough effect; inconclusive = small, poorly fitted or top-dose-only effect, or another doubt; inactive = no such curve, though single readings can be large; an effect the other way counts as inactive or inconclusive. Unless noted, % is scaled to controls: 0 for no effect and ±100 for the full control effect; potency is read from the fitted curve at half-maximal effect.

SMILES	PLK1 PBD inh	Tau fluor cs	Tau FP inhib	Sfp PPTase inh	Tau ThT inhib	VDR inh
COC(=O)C1CC1C(NC(=O)[C@H]1CCCCN1)c1ccccc1 (some centres undefined)	nt	-9.0%	3.7%	13.4%	-1.2%	nt
Cc1ccsc1/C=C1\SC(N)=NC1=O	-0.2%	-4.9%	6.4%	3.5%	?	12.7%
CCC(=O)C1=C(c2ccc(OC)c(OC)c2)N(C(=O)CC)n2c(nnc2-c2ccc(C)cc2)S1	nt	-24.1%	-10.1%	nt	-17.8%	5.8%
O=C(NC(=S)NCCO)c1sc2ccccc2c1Cl	-1.6%	8.8%	4.5%	?	8.4%	6.2%
COc1ccc(Nc2ccc(N3C(=O)CCCC3=O)cc2[N+](=O)[O-])cc1OC	-1.2%	-1.9%	-0.5%	13.9%	?	-14.3%
COc1ccc(N(C(C)=O)S(=O)(=O)c2cc(OC)ccc2OC)cc1	-2.9%	-4.4%	-0.3%	14.6%	-6.9%	-3.3%
COc1ccc(S(=O)(=O)NNC(N)=S)cc1	-2.7%	2.8%	-11.5%	28.2µM*	0.1%	2.9%
COC(=O)c1cc(NC(=O)Nc2cccc(Cl)c2)ccc1Cl	-12.2%	7.94µM*[quencher]	7.94µM*	-6.2%	?	17.6%
O=C1C(NS(=O)(=O)c2cccs2)=C(N2CCN(c3cccc(Cl)c3)CC2)C(=O)c2ccccc21	-11.3%	8.91µM*[quencher]	?	-5.7%	3.98µM*	3.9%
O=C(O)c1ccc(Nc2nc(-c3cc4ccccc4oc3=O)cs2)cc1O	23.8µM*	?	0.6%	35.5µM*	7.94µM*	-10.2%
COc1cc([N+](=O)[O-])ccc1-c1ccc(/C=N/NC(=O)c2ccccc2O)o1	nt	?	4.4%	4.0%	1.58µM*	nt
O=C(O)CCCN1C(=O)/C(=C\c2ccc(-c3nc4ccccc4s3)o2)SC1=S	10.6µM*	?	?	50.1µM*	2.51µM*	?
Cc1ccc(/C=N/n2c(-c3ccccc3)n[nH]c2=S)cc1	-15.1%	nt	nt	-1.0%	nt	-17.0%
CN(CC(=O)NCc1ccc(F)cc1)S(=O)(=O)c1ccc2[nH]c3c(c2c1)CCCC3	nt	?	11.1%	nt	0.0%	13.0%
COc1ccc(S(=O)(=O)Nc2ncccn2)cc1	2.0%	nt	nt	15.3%	nt	2.6%
N#C/C(=C\c1ccc(N2CCOCC2)o1)c1nc2ccccc2[nH]1	65.9%	?	-11.3%	31.6µM*	7.94µM*	-0.5%
O=C(CN1C(=O)c2ccccc2S1(=O)=O)Nc1cc(S(=O)(=O)N2CCCCC2)ccc1Cl	0.7%	nt	nt	nt	nt	-4.5%
CC1=C(C(N)=O)C(c2cccc(C)c2)n2nc(-c3ccc(Cl)cc3)nc2N1 (centres undefined)	nt	-26.9%	-9.7%	nt	?	-2.0%
O=C(O)c1sc(C(=O)O)c(-c2ccccc2)c1-c1ccccc1	-2.1%	nt	nt	nt	nt	nt
CCCOc1ccc(C(=O)N/N=C/c2c[nH]c3ccc(Br)cc23)cc1	-14.9%	nt	nt	8.4%	nt	12.8%
COc1cc2cc3c(N)c(C(=O)NCc4ccco4)sc3nc2cc1OC	-2.5%	?	-4.5%	-14.8%	14.1µM*	-1.0%
Cc1cccc(-c2nsc(SCC(=O)Nc3ccc4c(c3)OCO4)n2)c1	-24.3%	?	-5.9%	-24.1%	?	-11.3%
